# Measurements: PubChem BioAssay AID1272365 (Small Molecule Screening Facility, UW Madison, 2018)
# Several values for one entry are separate records, joined by “and”; a condition that tells them apart may be missing. Equal entries are not always repeated. About 2,600 (0.6%) of roughly 430,000 compounds were called active. This is one part of a sample in which actives are shown more often than they occur. Values without a mark were called inactive. No stated cut-off is given here; in the data, active means inhibition mostly above about 37% (no sharp cut-off); inactive means mostly below about 20%.
# Tested on: PriA–SSB C-terminal tail interaction (Klebsiella pneumoniae)
# Assay: inhibitors of Klebsiella pneumoniae PriA binding to SSB C-terminal tail, primary screen, biochemical, AlphaScreen (AID 1272365);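 further: plate controls were negative control peptide for no effect and reference peptide for full effect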
# Conditions: AlphaScreen SSBct-PriA binding, biotinylated peptide; at 33 µM, active compounds read high
row,SMILES,inhibition
1,C=CCn1c(C)cc(C2=NNC(=NCC)SC2)c1C,29.4%
2,COC(=O)c1ccc(C=NNC(=O)CNc2cccc(C)c2)cc1,-5.68%
3,N#Cc1nccnc1N1CCC(CNC(=O)c2cc(=O)c3ccccc3o2)CC1,-11%
4,Cc1cc(NC(=O)CSc2nnc(CNC(=O)c3cccs3)o2)no1,-5%
5,CCc1ccc(S(=O)(=O)NCC(O)COc2ccc(OC)cc2)cc1 (centres undefined),-7.77%
6,CCOC(=O)c1c(C)n(-c2ccc(C)cc2)c2ccc(OCC(O)Cn3ccnc3)cc12 (centres undefined),83% (active) and 46% (active)
7,CC(=O)Nc1ccc(S(=O)(=O)N2CCN(S(=O)(=O)c3ccc(C)cc3)CC2)cc1,-19%
8,CS(=O)(=O)N1CCC(CNC(=O)c2cc3ccccc3o2)CC1,-23%
9,O=S(=O)(/C=C/c1ccccc1)N1CCCSCC1CN1CCOCC1 (centres undefined),-4%
10,CSc1ccccc1C(=O)Nc1nnc(-c2cc(C)nn2C)o1,6% and 0%
11,COc1ncc(Br)c2ncccc12,-7%
12,COc1ccc(C(=O)C=C(C)NCc2ccc3c(c2)OCO3)cc1,12.8%
13,CC(=O)Nc1cccc(C(C)=NNc2ccc(S(=O)(=O)Nc3ccccc3C(=O)O)cc2[N+](=O)[O-])c1,12%
14,COc1ccc(C)cc1NC(=O)CSc1ncc(-c2ccccc2)n1C,-3%
15,CC(C)C(=NNC(=O)Nc1ccccc1)c1ccccc1,-2.11%
16,Cc1ccc(/C=C/S(=O)(=O)N2CC(S(=O)(=O)c3ccc(F)cc3)C2)cc1,-9%
17,CC(=O)N(C)c1ccc(OC[C@@H](O)CN(c2ccc(C)cc2)S(=O)(=O)c2ccc(C)cc2)cc1,-17%
18,Cc1ccccc1-c1nc(CSc2nc(C)c(Cc3ccccc3)c(=O)[nH]2)c(C)o1,7%
19,CCc1ccc2nc(Nc3nc4ccc(NC(C)=O)cc4s3)sc2c1,2%
20,CCOc1ccc(-c2ccc(=O)n(CC(=O)N3CCOCC3)n2)cc1,-1%

row,SMILES,inhibition
1,O=C(NCCCn1ccnc1)c1cc2c(s1)CCCC2,44.7% (active)
2,Cc1noc(CNC(=O)NCc2cccs2)n1,-6%
3,C=CCNC(=S)NN=C(C)c1cc(OC)c(OC)c(OC)c1,-5.43%
4,COc1ccc(NC(=O)Nc2ccc(N3CCOCC3)cc2)cc1,-16%
5,O=C(Cc1csc(NC(=O)c2ccccc2)n1)NCc1ccccn1,0%
6,COCCN1CCCc2ccc(NS(=O)(=O)CCc3ccccc3)cc21,34% (active)
7,O=S(=O)(CCc1ccccc1)N1CCN(c2ccc(-c3ccccc3)nn2)CC1,-3%
8,CCCN(CCC)C(=O)Cn1c(=O)c2ccccc2n2c(=S)sc(-c3cccc(C)c3)c12,7%
9,CC(Cc1cccs1)NC(=O)Cc1ccccc1Cl (centres undefined),-11%
10,O=[N+]([O-])c1ccccc1NN=Cc1cccc(O)c1O,0.72%
11,O=C(c1ccc(-n2cccc2)cc1)N1CCC[C@H](Cc2nc(-c3ccsc3)no2)C1,31% (active)
12,COc1ccc(S(=O)(=O)NCc2ccccc2-c2ccsc2)cc1Cl,-26%
13,CC(=O)NC(Cc1ccccc1)C(=O)NC1CCN(c2ncccc2[N+](=O)[O-])CC1 (centres undefined),-3.58%
14,Cc1ccc2c(Cl)c(C(=O)NCCCn3ccnc3)sc2c1,9.4%
15,O=C(CN1C(=O)COc2ccccc21)Nc1ccc(F)cc1,48.3% (active)
16,c1ccc(-c2nnc3c4ccccc4c4ccccc4c3n2)nc1,81% (active)
17,Cc1ccc2c(CC(=O)NCc3ccccc3Cl)cc(=O)oc2c1,-3%
18,COCCN(Cc1ccncc1)C(=O)c1ccco1,-8%
19,CCSc1ccccc1C(=O)N1CCN(c2ccc(-c3ccccn3)nn2)CC1,161% (active)
20,O=C(CSc1ccc(-c2ccc(-n3cccn3)cc2)nn1)Nc1ccc([N+](=O)[O-])cc1,-0.41%

row,SMILES,inhibition
1,COC[C@@](C)(O)CNS(=O)(=O)c1ccccc1OC,-2%
2,O=C1c2ccccc2C(=O)c2c1cccc2N1CCN(C/C=C/c2ccccc2)CC1,68.2% (active)
3,O=C(CSc1ncc(-c2ccccc2)n1-c1ccc(F)cc1)N1CCCC1,43% (active)
4,CCSc1ccccc1C(=O)N1CCN(C(=O)C2CC2c2ccccc2)CC1 (centres undefined),-7%
5,CC(C)Sc1nc(N2CCCC2)c2cnn(CCNC(=O)c3cccs3)c2n1,-8%
6,COc1cc(N2CCN(C(=O)Nc3ccc(F)c(Cl)c3)CC2)nc(C)n1,-8%
7,Cc1cccc(CCNS(=O)(=O)c2ccc(S(=O)(=O)NC3CCCC3)cc2)c1,-8.63%
8,COc1ccc(N2CCN(C(=S)Nc3ccc(C(C)=O)cc3)CC2)cc1,5%
9,c1ccc(-c2nc3ccc4ncccc4c3nc2-c2ccccc2)cc1,-12%
10,O=S(=O)(Cc1ccccc1)N1CCN(c2cc(-n3cccc3)ncn2)CC1,6%
11,CCOC(=O)CSc1nnc(CNC(=O)Cc2ccccc2)n1-c1ccccc1OC,-1.32%
12,O=C(NCCc1ccccc1)c1csc(Nc2ccccc2)n1,7%
13,COc1ccc(CCC(=O)N2CCC(Oc3cc(C)oc(=O)c3)C2)cc1Br (centres undefined),4%
14,COc1cn2c(cc1=O)C(=O)N(CCNC(=O)C1(c3ccc(Cl)cc3)CCCC1)CC2,-13% and -15%
15,COc1cc(NS(=O)(=O)c2ccc(NC(=O)c3cc4c(ccc5ccccc54)oc3=O)cc2)ncn1,-16%
16,O=S(=O)(c1ccccc1F)N1CCN(c2cnnc(N3CCCC3)c2)CC1,0%
17,Cc1ccccc1NC(=O)CSc1ccc2nnc(-c3ccccn3)n2n1,-4.51%
18,Cc1ccc(Nc2nc(-c3ccccn3)cs2)cc1C,108% (active)
19,COc1ncc(NC(=O)c2snnc2C)cn1,1%
